Assay outcomes (PubChem)
In the library only some 1.8% were active in any assay of this set; here they are far more common.
CFTR F508del cor: CFTR F508del correction in bronchial cells. CFBE cells, YFP halide quenching; stimulated with forskolin plus potentiator P3; % fluorescence drop versus neutral controls. activity (quench increase), % at 7.58 µM. hit rate 0.36% among 350,000. AID 720511;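 active = mean added fluorescence quench of at least 8% versus neutral control, with both replicates also reaching 8%; inconclusive = only one of the mean or replicate conditions met; inactive = mean below 8% and not both replicates reaching 8%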;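 note: cells transiently co-express mutant CFTR-F508del with the halide-sensitive YFP; corrector assay measuring rescue of mutant channel to the surface after 24 h compound exposure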
LGR2 antag: Drosophila LGR2 receptor signaling inhibition; hit rate 0.35% among 380,000; inhibition, % at 9.99 µM; AID 720647; HEK293 LGR2, CRE-luciferase, bursicon-stimulated, 4 h;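 active = drop in luminescence signal, shown as inhibition above about 50% in the replicate tests, limit read from the data, passing the limit was not always enough; inconclusive = probably only some replicates passing the limit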;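 note: agonist challenge used bursicon conditioned medium at about half maximal strength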
EWS-Fli inh: EWS/Fli transcriptional activity inhibition; A673 NR0B1-luciferase reporter, viability-normalised; inhibition, % at 12.6 µM; hit rate 0.67% among 350,000; AID 651661;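 active = mean inhibition of at least 50% after viability correction, with every replicate also passing that limit; inconclusive = mean reaches 50% but only one of two replicates passes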;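 note: firefly luciferase signal divided by Alamar Blue viability fluorescence both relative to DMSO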
PAX8 reporter: lowers PAX8-driven luciferase in RMG-I cells | AID 652154 | hit rate 1.2% among 360,000 | RMG-I TPO-luciferase reporter, SteadyGlo, 24 h | inhibition, % at 12.6 µM;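 active = mean replicate inhibition at least 60% with every replicate also reaching 60%; inconclusive = only one of the two criteria is met; inactive = mean below 60% and not all replicates reaching 60%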;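 note: luciferase light reporting Pax8 driven TPO promoter activity; plate controls were median of neutral control wells for no effect and mitoxantrone controls for full effect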
* = called active by the depositor; ? = inconclusive; nt = no result given.

SMILES | CFTR F508del cor | LGR2 antag | EWS-Fli inh | PAX8 reporter
CO[C@@H]1CN(C)C(=O)c2ccc(NC(=O)c3ccc(-c4ccccc4)cc3)cc2OC[C@H](C)NC[C@@H]1C | -2 | 7 | 14 | 65*
C[C@H](CO)N1C[C@H](C)[C@H](CN(C)S(=O)(=O)c2ccc(C#N)cc2)Oc2ncc(C#Cc3ccc(C(F)(F)F)cc3)cc2C1=O | 5 | 17 | nt | 74*
Cc1ccc(Cn2c(SCC(=O)NCC3CCCO3)nc3c(sc4ccccc43)c2=O)cc1 (configuration not stated) | nt | nt | nt | 8
O=C(Nc1ccc(S(=O)(=O)Nc2nccs2)cc1)c1cnc(Cl)c(Cl)c1 | 0 | 7 | -21 | 5
O=C(Nc1nc2cc3c(cc2s1)OCO3)c1ccco1 | 1 | 71* | 64* | 33
COC(CNC(=O)[C@H](CSCc1ccccc1)N1Cc2ccccc2C1=O)OC | -3 | -13 | 1 | -11
COc1cc(C2C3=C(Nc4ncnn42)c2ccccc2CC3)cc(OC)c1OC (configuration not stated) | nt | nt | nt | 95*
C[C@@H]1CN([C@H](C)CO)C(=O)c2cc(NS(=O)(=O)c3ccccc3)ccc2O[C@@H](C)CCCCO[C@@H]1CN(C)CC1CCCCC1 | 3 | -11 | 10 | 89*
CN(C)c1nc(N)c([N+](=O)[O-])c(NCc2ccccc2)n1 | -2 | -7 | -5 | 68*
COc1ccc(/C=C/c2nc3ccccc3c(=O)o2)cc1 | 0 | 90* | 71* | 84*
O=C(Nc1cccc(F)c1)N1CCCCN2[C@H](C1)[C@H](c1ccc(C#Cc3ccccc3)cc1)[C@@H]2CO | 5 | 0 | 7 | 3
COc1ccc(C(=O)Nc2ccc(CN3C(=O)[C@]4(O[C@H](CC(=O)N5Cc6ccccc6C[C@H]5CO)[C@@H]([Si](C)(C)c5ccc(OC)cc5)[C@@H]4C)c4ccccc43)cc2)cc1 | 0 | nt | -2 | 92*
Cc1ccc(S(=O)(=O)N2[C@H](c3ccccc3)CC(=O)[C@@H]3CN(S(=O)(=O)c4ccccc4)[C@H](c4ccccc4)C[C@@H]32)cc1 | -1 | 19 | 5 | -13
CN(C(=O)c1ccccc1OC1CCN(S(C)(=O)=O)CC1)C1CCOC1 (configuration not stated) | 8.5* | 1 | -1 | 3
Cc1ccc(NC(=O)c2nc[nH]c2C(=O)NCCCCCCNC(=O)c2[nH]cnc2C(=O)Nc2ccc(C)cc2)cc1 | 2 | 6 | 4 | 1
COC(=O)c1ccccc1S(=O)(=O)NNC(=O)Nc1ccccc1 | -2 | 58* | 25 | -3
C[C@@H]1CN([C@H](C)CO)C(=O)c2cc(C#CC(C)(C)O)cnc2O[C@@H]1CN(C)C(=O)C1CCCCC1 | -4 | -5 | -1 | nt
Cc1ccc(-n2nnnc2CNC(=O)c2ccc([N+](=O)[O-])o2)cc1C | -9 | 7 | 26 | 84*
CC(C)CC#Cc1ccc2c(c1)O[C@H](CN(C)Cc1ccc(C(=O)O)cc1)[C@@H](C)CN([C@H](C)CO)S2(=O)=O | -3 | nt | 2 | 80*
O=C(COc1ccccc1F)OCC(=O)N1CCc2ccccc21 | -2 | 5 | 2 | 14
Cc1ccc(S(=O)(=O)N(C)C[C@@H]2OCCCC[C@H](C)Oc3ccc(NS(=O)(=O)c4cccs4)cc3C(=O)N([C@H](C)CO)C[C@H]2C)cc1 | -4 | 4 | 11 | 78*
CCC1CCC2(CC1)SCC(=O)N2c1ccccc1 (configuration not stated) | 1 | 1 | -11 | 4
CCc1noc(C)c1C(=O)OC(C)C(=O)c1c(C)[nH]c2ccccc12 (configuration not stated) | 1 | 3 | -1 | -1
O=C(Cn1ncc(Cl)c(Cl)c1=O)c1ccc2c(c1)OCCO2 | 2 | ? | 7 | -26
NC(=O)NCC#Cc1ccc2c(c1)[C@]1(C(=O)N2)[C@H](C(=O)O)[C@H]2C(=O)O[C@H](c3ccccc3)[C@H](c3ccccc3)N2[C@@H]1c1ccccc1OCCO | 2 | nt | -4 | nt
SMILES | CFTR F508del cor | LGR2 antag | EWS-Fli inh | PAX8 reporter
C[C@@H]1CCCCO[C@H](CN(C)C(=O)Nc2ccc(C(F)(F)F)cc2)[C@@H](C)CN([C@@H](C)CO)C(=O)c2cc(NS(=O)(=O)c3ccc(F)cc3)ccc2O1 | 1 | 18 | -10 | 85*
O=C(Nc1ccc(NC(=O)c2ccco2)nc1)c1ccccn1 | nt | nt | nt | -10
C[C@@H]1CCCCO[C@H](CN(C)C)[C@H](C)CN([C@H](C)CO)C(=O)c2cc(NC(=O)Nc3cccc4ccccc34)ccc2O1 | -2 | -4 | -6 | 84*
Cc1cccc(NC(=O)CC23CC4CC(C2)CC(n2nnc(C)n2)(C4)C3)c1 | 0 | 3 | -10 | 111*
COc1cccc(C(=O)OCC(=O)NC23CC4CC(CC(C4)C2)C3)c1 | 1 | -23 | 5 | 1
C[C@@H]1CN([C@H](C)CO)C(=O)c2cc(NC(=O)c3ccccc3)ccc2O[C@@H](C)CCCCO[C@H]1CN(C)Cc1ccc(Cl)c(Cl)c1 | nt | -3 | nt | nt
CC(C)NC(=O)N(C)C[C@@H]1OCc2cn(nn2)CCCC(=O)N([C@@H](C)CO)C[C@@H]1C | -1 | 0 | -6 | 7
COc1cc(/C=C/C(=O)c2ccc(NS(=O)(=O)c3ccc(C)cc3)cc2)ccc1OC(F)F | nt | -8 | nt | 22
O=C(Cc1ccccc1)Nc1ccc(NC(=O)c2ccco2)nc1 | nt | nt | nt | -186
C#Cc1ccc(NC(=O)C2(C)CCN2C(=O)c2cc(C)n(C)n2)cc1 (configuration not stated) | 8.1* | 13 | 0 | 12
C[C@@H]1CN([C@@H](C)CO)C(=O)Cc2cc(NC(=O)CCN3CCOCC3)ccc2O[C@H]1CN(C)Cc1ccc(Cl)c(Cl)c1 | -2 | -20 | -5 | 11
CN(C)c1ccc(/C=C/c2ccc3c4ccccc4ccc3[n+]2-c2ccccc2)cc1 | -17 | ? | 62* | 103*
COc1ccccc1CNC(=O)COC(=O)Cc1c(F)cccc1Cl | 1 | -1 | -4 | 66*
CC(=O)c1sc(NC(=O)CCS(=O)(=O)c2ccc(F)cc2)nc1C | -1 | -8 | -12 | 77*
CCOC(=O)N1CCC(NC(=O)c2ccc3c(c2)N=C(C)c2c(C)ccc(C)c2S3)CC1 | 11* | 7 | 44 | 96*
COc1cc(C2c3cc4c(cc3CC3COC(=O)N32)OCO4)cc(OC)c1OC (configuration not stated) | 4 | -19 | ? | 72*
COc1cccc(CN2[C@H](CO)[C@H]3c4ccccc4N(C(=O)CC(F)(F)F)C[C@H]32)c1 | -1 | -2 | 7 | 6
COc1ccc(S(=O)(=O)N2CC[C@@H]3[C@H](CO)N(C)c4ccc(-c5ccc(F)cc5)cc4[C@@H]32)cc1 | 11* | -18 | 46 | ?
CCCNC(=O)C1(C)CCN(C(=O)COc2ccc(C(C)(C)C)cc2)C1 (configuration not stated) | 3 | 0 | -16 | -40
O=C(NCCc1c[nH]c2ccccc12)c1cccnc1 | -1 | nt | -2 | 71*
C/C=C/c1ccc([C@H]2[C@@H](CO)N(C(=O)COC)[C@@H]2CNC(=O)CC)cc1 | 8.3* | -1 | -4 | 1
CCCC(=O)NC(c1ccc(Cl)cc1Cl)c1ccc2cccnc2c1O (configuration not stated) | 2 | 35 | 38 | 80*
CC(C)(C)c1ccc(-c2cn(-c3ccc(Br)cc3)c3[n+]2CCCS3)cc1 | 3 | 19 | 39 | 95*
COc1ccc(-c2csc3ncnc(Sc4nnnn4C)c23)cc1 | -9 | ? | -3 | 101*
O=C(N[C@H]1CC[C@@H](CCn2cc(-c3ccccn3)nn2)O[C@H]1CO)c1ccc(F)cc1 | 1 | 0 | 4 | 1
CCC(C)(C)NC(=O)c1ccc(Sc2nncn2C)c([N+](=O)[O-])c1 | 1 | -13 | 7 | -7
C[C@@H]1CCCCO[C@@H](CN(C)C(=O)Nc2ccc(F)cc2)[C@@H](C)CN([C@@H](C)CO)C(=O)c2cc(NC(=O)Nc3ccc(F)cc3)ccc2O1 | 2 | 19 | 0 | 4
CCOc1ccc(Cl)cc1CSc1n[nH]c(C)n1 | 0 | 9 | -12 | -6
COc1ccccc1NC(=O)N1CCCCN2[C@H](CO)[C@H](c3ccc(-c4ccc(C)cc4)cc3)[C@H]2C1 | -9 | 9 | 40 | 80*
CO[C@@H]1CN(C)C(=O)c2ccc(NC(=O)c3cc(C)on3)cc2OC[C@H](C)N(CC2CC2)C[C@H]1C | -4 | 12 | -8 | -11
